# MEKK2wt PB1 HTS: raises or lowers MEK5 binding to wildtype human MEKK2 PB1 domain. binding response (% of control), % at 10 µM. 290,000 compounds, 1.1% hits. bead flow cytometry, Alexa488-MEK5 binding to MEKK2 WT; actives lie on both sides. AID 1531. Q9Y2U5; in the data active = binding response below about 67% or above about 130%
# ABCB6 inh MLPCN: inhibitors of human ABC transporter ABCB6 | Q9NP58 | fluorescence ratio to DMSO, % at 10 µM | K562-ABCB6 porphyrin accumulation, flow cytometry, 1 h; stronger effect = lower value | 360,000 compounds, 0.19% hits | AID 602162;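 active = fluorescence ratio to DMSO below 75%, the collection mean minus 3 SD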;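 note: signal is porphyrin accumulated inside mitochondria; 100% equals median channel fluorescence of DMSO control wells; lower ratio means ABCB6 inhibition with less porphyrin fluorescence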
# CRFBP-R2 block: CRF-BP/CRF-R2 complex antagonism; inhibition, % at 11.8 µM; HEK293 CRF-R2/CRF-BP, CRF-induced calcium fluorescence; 350,000 compounds, 0.59% hits;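 active = inhibition of the ligand-induced calcium signal above about 50% at the single tested concentration, limit read from the data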
# MEKK3 PB1 HTS: MEKK3-MEK5 PB1 interaction, increase or decrease. Q99759. bead-based flow cytometry, Alexa488-MEK5 binding to MEKK3; actives lie on both sides; 0 = blocked by unlabeled MEK5, 100 = vehicle. 290,000 compounds, 1.4% hits. binding response (% of control), % at 10 µM;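 active = binding response more than 3 SD above or below the average of its plate-row segment, actives on both sides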;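 note: Alexa488 bead fluorescence after subtracting the streptavidin-only scavenger bead signal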
# Target sequence (Q99759 whole entry, looked up): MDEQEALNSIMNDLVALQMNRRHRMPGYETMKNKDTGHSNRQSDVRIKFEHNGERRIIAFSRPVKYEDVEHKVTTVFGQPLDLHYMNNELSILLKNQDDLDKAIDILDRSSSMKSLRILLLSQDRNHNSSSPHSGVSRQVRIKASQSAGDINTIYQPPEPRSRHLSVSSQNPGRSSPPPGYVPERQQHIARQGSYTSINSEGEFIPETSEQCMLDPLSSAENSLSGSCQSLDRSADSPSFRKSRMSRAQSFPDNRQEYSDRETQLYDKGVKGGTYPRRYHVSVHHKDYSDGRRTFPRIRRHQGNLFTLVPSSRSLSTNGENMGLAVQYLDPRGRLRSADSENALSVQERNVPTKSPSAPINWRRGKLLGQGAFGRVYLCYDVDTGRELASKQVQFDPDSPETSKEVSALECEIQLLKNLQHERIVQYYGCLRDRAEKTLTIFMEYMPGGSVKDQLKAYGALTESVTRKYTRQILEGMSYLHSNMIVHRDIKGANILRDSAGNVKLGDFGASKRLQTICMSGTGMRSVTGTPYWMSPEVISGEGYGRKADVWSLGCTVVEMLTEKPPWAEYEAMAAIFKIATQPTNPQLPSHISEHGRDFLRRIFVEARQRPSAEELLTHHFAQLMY
# CRFBP-R2 agonist: agonists of human CRF-binding protein/CRF-R2 receptor complex. HEK293 CRF-R2/CRF-BP, calcium dye fluorescence (FLIPR); percent of saturating CRF peptide response. activation, % at 13.2 µM. 350,000 compounds, 0.46% hits. AID 588473;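 active = activation of at least 50%, plus an integration ratio under a set limit after plate pattern correction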;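 note: plate controls were neutral control wells without compound for no effect and CRF at EC100 for full effect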
# MEKK2mut PB1 HTS: signal of MEK5 binding to mutant human MEKK2 PB1 domain; 290,000 compounds, 0.35% hits; percent response, % at 10 µM; bead flow cytometry, Alexa488-MEK5 binding to MEKK2 mutant; in the data active = percent response above about 24%, passing the limit was not always enough
# MEKK2wt confirm: raises or lowers MEK5 binding to wildtype human MEKK2, retest. binding response (% of control), % at 10 µM. AID 1892. shares compounds with MEKK3 PB1 HTS. 5,900 compounds, 2.4% hits. bead flow cytometry, Alexa488-MEK5 binding to MEKK2 WT; actives lie on both sides; in the data active = binding response below about 16% or above about 210%; inactive = in between
# MEKK2mut-MEK5: signal of MEK5 binding to mutant human MEKK2, retest; 5,900 compounds, 2% hits; shares compounds with MEKK3 PB1 HTS; percent response, % at 10 µM; bead flow cytometry, Alexa488-MEK5 binding to MEKK2 mutant; in the data active = percent response mostly above about 71%, no sharp cut-off; inactive = mostly below about 38%;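 note: higher means compound restores mutant binding toward wildtype level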
# MEKK3 confirm: MEKK3-MEK5 PB1 inhibition, single concentration confirmation | shares compounds with MEKK3 PB1 HTS | bead flow cytometry, Alexa488-MEK5 binding to MEKK3; stronger effect = lower value | binding response (% of control), % at 10 µM | 5,900 compounds, 1.8% hits;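 active = binding response below 72% of control, or above a set upper limit, though filed actives all read lower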;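 note: 100% = DMSO only wells and 0% = binding blocked by excess unlabeled MEK5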
# Starred values were filed as active, the others as inactive; . = not tested or not shown; [ ] = dose if it differs, or a comment. This is a sample that favours compounds with a hit; in the whole collection about 2.9% have one here.
SMILES,MEKK2wt PB1 HTS,ABCB6 inh MLPCN,CRFBP-R2 block,MEKK3 PB1 HTS,CRFBP-R2 agonist,MEKK2mut PB1 HTS,MEKK2wt confirm,MEKK2mut-MEK5,MEKK3 confirm
CCNC(=O)NC(=O)C(C)On1nnc2ccc(S(=O)(=O)N(CC)CC)cc21 (stereo not given),106,91,28,150*,-2,1,98,2,101
O=C(CSc1nnnn1-c1ccc(Cl)cc1)Nc1cccnc1Cl,102,96,24,102,-1,3,.,.,.
COc1ccc(C(=O)N=C2SC3CS(=O)(=O)CC3N2c2ccc(C(C)=O)cc2)cc1 (stereo not given),98,99,-8,97,0,-2,.,.,.
O=C(NCCc1ccccn1)c1nc(Cn2cc(Br)cn2)no1,99,97,-8,104,0,-2,.,.,.
CCN(CCCNC(=O)CCn1c(=O)[nH]c2ccccc2c1=O)c1ccccc1,44*[inhibitor],96,9,34*[inhibitor],-2,-12,106,5,102
CCC(C(=O)NCCN1CCOCC1)n1nc(C)n2c(cc3sccc32)c1=O (stereo not given),101,99,-4,101,0,2,.,.,.
CC1(C)CC(=O)C=C(Nc2cccc(F)c2)C1,102,96,-3,102,0,1,.,.,.
O=C(NCc1ccccc1)c1ccc(N2C(=O)C3CCCCC3C2=O)cc1 (stereo not given),105,101,-11,142*,4,1,104,5,106
Cc1ccccc1NC(=O)CN1C(=O)S/C(=C\c2cccn2-c2cccc(C(=O)O)c2)C1=O,119,94,11,122*,0,9,105,4,107
Cc1ccc(O)c(CCc2ccc(O)cc2)n1,94,102,20,100,-1,-8,.,.,.
O=C(NCC(c1cccs1)N1CCOCC1)c1cc(S(=O)(=O)N2CCOCC2)ccc1F (stereo not given),.,103,-10,.,0,.,.,.,.
CCCSc1nc(C)cc(=O)[nH]1,105,102,5,101,-2,2,.,.,.
O=C(O)c1ccc(N2CC3CC(C2)c2cccc(=O)n2C3)c(NC(=S)Nc2ccc(Cl)cc2Cl)c1 (stereo not given),17*[inhibitor],101,-14,65*[inhibitor],0,-30,91,-7,95
COc1ccc(CN(C)CC(=O)Nc2cc(OC)c([N+](=O)[O-])cc2C)c(OC)c1,106,98,12,133*,-1,0,111,5,100
CS(=O)(=O)N1N=C(c2cccs2)CC1c1ccccc1O (stereo not given),0.0*[inhibitor],208,-7,77,-6,-7,101,2,101
COc1ccc([N+](=O)[O-])cc1NC(=O)c1ccc(C)o1,109,94,15,187*,-1,1,96,-1,95
Cc1ccc(-n2nnc(-c3cccnc3)n2)cc1,85,97,7,78*[inhibitor],-3,-7,98,0,101
CCNC(=O)C1(C)CCCN1C(=O)c1ccc(C#N)cc1 (stereo not given),.,99,.,.,.,.,.,.,.
CCOC(=O)C1=C(C)NC(=O)C1CC(=O)Nc1ccccc1 (stereo not given),115,.,.,125*,.,6,102,2,99
Cc1ccsc1C(=O)N1CCCC(N2CCN(c3cccc(Cl)c3)CC2)C1 (stereo not given),111,101,0,108,-1,9,.,.,.
CCOC(=O)CC(NS(=O)(=O)c1ccc(OC)c(OC)c1)c1cccc([N+](=O)[O-])c1 (stereo not given),100,99,-5,98,0,-2,.,.,.

# High-throughput results: PubChem, several laboratories
